In ChEMBL document CHEMBL1157539, “Thousands of chemical starting points for antimalarial lead identification” (Nature, 2010):

Experiments:
Assay type in all cases: functional
Plasmodium falciparum [1] = test: GSK_TCMDC: Inhibition of Plasmodium falciparum 3D7 in whole red blood cells, using parasite LDH activity as an index of growth. Test compounds present at 2uM
Plasmodium falciparum [2] = test: GSK_TCMDC: Inhibition of Plasmodium falciparum Dd2 in whole red blood cells, using parasite LDH activity as an index of growth. Test compounds present at 2uM
HepG2 = test: GSK_TCMDC: Percent inhibition of human HepG2 cell line. Test compounds present at 10uM.

Compound	Inhibition (Plasmodium falciparum [1])	Inhibition (Plasmodium falciparum [2])	Inhibition (HepG2)
Cc1noc(-c2cccs2)c1C(=O)NCCc1cccc(Cl)c1	97%	95%	0%
CC(CN1CCN(CC(c2ccc(F)cc2)N2CCN(C)CC2)CC1)C(=O)c1ccc(O)cc1.O=C(O)/C=C\C(=O)O (stereo not drawn)	97%	10%	0%
CC(CN(C)C)C(=O)Nc1ccc(-c2csc(-c3nc4ccccc4[nH]3)c2)cc1 (stereo not drawn)	84%	19%	28%
O=C(/C=C/c1ccc(Cl)c(Cl)c1)NCCCCCN1CCCN(C(=O)Nc2ccc(Cl)c(C(F)(F)F)c2)CC1	100%	16%	35%
Cl.FC(F)(F)c1ccc2c(NCCNc3ccnc4cc(C(F)(F)F)ccc34)ccnc2c1	100%	100%	21%
O=C(NC1CCCCN(Cc2ccccc2O)C1)c1ccc(-c2ccccc2)cc1.O=C(O)C(F)(F)F (stereo not drawn)	97%	61%	21%
CC(C)c1ccc(S(=O)(=O)N(c2ccc3c(c2)OCO3)C2CCN(Cc3ccccc3)C2)cc1 (stereo not drawn)	100%	92%	1%
O=C(CCN1C(=O)c2ccccc2C1=O)N1CCN(CC=Cc2ccccc2)CC1	87%	3%	10%
O=C(Nc1ccccc1Cc1ccccc1)c1ccccc1C(F)(F)F	99%	85%	0%
COc1ccc(C(F)(F)F)cc1N1CCN(CCCCNC(=O)c2ccc(NC(=O)c3ccc(Cl)cc3)cc2)CC1	94%	1%	12%
COc1cc(NC(=O)c2sc(-c3ccc(Cl)cc3)cc2NC(=O)c2ccncc2)ccc1OCCN1CCCC1	100%	100%	100%
O=C(CNC(=O)c1ccc(O)cc1)Nc1ccc(-c2cccc(-c3nc4cc(C(F)(F)F)ccc4[nH]3)c2)cc1	92%	47%	26%
COCCOc1cc(C)c(C2CCN(CCCCNC(=O)c3ccc(NC(=O)c4ccc(Cl)cc4)cc3)CC2)cc1C	88%	30%	15%
COc1ccccc1C1CCN(C2CCC(NC(=O)/C=C/c3cccc(Cl)c3F)CC2)CC1 (stereo not drawn)	96%	19%	50%
COc1cc2c(cc1OC)CN(CCc1ccc(NC(=O)c3cc4cc(OC(F)(F)F)ccc4[nH]3)cc1)CC2	99%	20%	36%
CC(C)Nc1nc(NCCc2c[nH]cn2)nc(Nc2ccc(Oc3ccccc3)cc2)n1	95%	9%	0%
CC(CN1CCN(C)CC1)C(=O)Nc1cccc(-c2cccc(-c3nc4cc(F)ccc4[nH]3)c2)c1 (stereo not drawn)	100%	78%	23%
Fc1ccc2[nH]ccc(=NN=CC=Cc3ccccc3)c2c1	96%	77%	29%
CCCCCCC(C)c1cc(O)c2c(c1)OC(C)(C)C=C2c1ccncc1 (stereo not drawn)	98%	29%	0%
Nc1ncc(-c2cn[nH]c2)cc1-c1nc2ccc(F)cc2[nH]1	100%	53%	38%
O=C(Nc1cccc(-c2ccc(CN3CCC(O)CC3)cc2)c1)c1ccc(Cl)cc1.O=C(O)C(F)(F)F	95%	8%	46%
